14-3-3 Bad inh = disrupts binding of bovine 14-3-3 zeta to phospho-Bad peptide. 0.71% of 220,000 active. TR-FRET 14-3-3zeta/Dy647-pBad peptide displacement, 1 h. inhibition, % at 21.7 µM. AID 781;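 active means inhibition above about 70%, limit read from the data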
Target sequence (P63103 whole entry, looked up): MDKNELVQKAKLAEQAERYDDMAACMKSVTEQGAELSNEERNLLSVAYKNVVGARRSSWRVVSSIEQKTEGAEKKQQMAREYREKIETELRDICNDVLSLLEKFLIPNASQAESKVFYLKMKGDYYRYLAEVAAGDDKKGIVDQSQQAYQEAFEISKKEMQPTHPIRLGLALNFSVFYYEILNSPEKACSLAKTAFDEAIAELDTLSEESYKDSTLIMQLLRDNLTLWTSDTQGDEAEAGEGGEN
Mcl1-Noxa inh = Mcl-1/Noxa interaction inhibition; TR-FRET Mcl-1/Noxa peptide binding, 2 h; AID 1022; 1.5% of 220,000 active; inhibition, % at 21.7 µM;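 active means compounds that cut the protein-peptide binding signal by more than 50% relative to plate controls in a single-dose test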;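 further: His-tagged Mcl-1 with rhodamine Noxa BH3 peptide and terbium anti-His antibody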
Bim-Mcl-1 = disrupts Bim peptide binding to human Mcl-1; Bead-based flow cytometry, Bim peptide-Mcl-1 binding; 0.1% of 190,000 active; inhibition, % at 10 µM; Q07820; AID 1009; in the data active means inhibition above about 40%
eIF4E 4G PPI = eIF4E/eIF4G interaction inhibition in translation initiation; 0.37% of 220,000 active; inhibition, % at 21.7 µM; AID 782; P63073+Q04637; TR-FRET eIF4E-eIF4GI(517-606) binding, 2 h;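 active means inhibition above about 30%, limit read from the data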
MCL1-BIM inh = disrupts human MCL1 binding to BIM-BH3 peptide; GST-MCL1 / FITC-Bim-BH3 fluorescence polarization; 0.68% of 320,000 active; inhibition, % at 10.9 µM; AID 2057;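 active means inhibition above the mean inhibition of all tested compounds plus 3 SD, set per campaign, cut at about 40% in these data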;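 further: higher means more loss of mP so more displacement of Bim peptide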
Mcl1-Bid inh = Mcl-1/Bid interaction inhibition; Q07820; TR-FRET Mcl-1/Bid-Dy647 peptide binding, 1536-well; inhibition, % at 21.7 µM; 0.97% of 220,000 active; AID 1021;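 active means compounds that cut the binding signal by more than half at the single screening dose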;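 further: His-tagged Mcl-1 with europium anti-His antibody binding Bid BH3 peptide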
BCLXL inh confirm = counter-screen for MCL1 inhibitors: confirmation of human Bcl-xL inhibitors; shares compounds with MCL1-BIM inh; GST-Bcl-xL / FITC-Bim BH3 peptide FP binding; 54% of 1,700 active; inhibition, % at 10.9 µM; AID 2166;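 active means inhibition above a cutoff equal to the mean inhibition of all tested compounds plus 3 SD, cut at about 30% in these data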
Target sequence (Q07817 whole entry, looked up): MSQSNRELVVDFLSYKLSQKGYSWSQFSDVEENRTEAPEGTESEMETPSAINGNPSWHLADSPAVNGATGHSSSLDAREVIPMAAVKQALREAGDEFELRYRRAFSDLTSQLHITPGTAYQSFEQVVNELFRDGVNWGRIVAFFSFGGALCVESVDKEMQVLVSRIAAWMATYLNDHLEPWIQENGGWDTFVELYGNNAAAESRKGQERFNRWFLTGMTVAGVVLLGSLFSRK
MCL1 inh confirm = MCL1-BIM-BH3 interaction inhibition, confirmation; inhibition, % at 10.9 µM; 61% of 1,700 active; shares compounds with MCL1-BIM inh; GST-MCL1 / FITC-Bim-BH3 fluorescence polarization;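 active means inhibition above the average of all tested compounds plus 3 SD, cut at about 40% in these data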
Each line names hits and unclear results; the compound was inactive in the other large screens (follow-up assays come after a bar, where shown); [ ] = remark or other dose. Compounds with a hit are over-represented: about 2.6% of the library has one in this group of screens.

CN(C)C1C(=O)C(C(N)=O)=C(O)C2(O)C(=O)C3=C(O)c4c(O)cccc4C(C)(O)C3C(O)C12 (stereo not given)	MCL1-BIM inh 105 (no result: 14-3-3 Bad inh, Mcl1-Noxa inh, Bim-Mcl-1, eIF4E 4G PPI, Mcl1-Bid inh) | BCLXL inh confirm 33 | MCL1 inh confirm 84
O=P(Nc1ccccc1)(Nc1ccccc1)Oc1cccc(Cl)c1	none
CC(C)CN(CC(C)C)c1ccc(C=C2C(=O)NC(=S)NC2=O)cc1[N+](=O)[O-]	eIF4E 4G PPI 62[fluorescence artefact?], MCL1-BIM inh 70 | BCLXL inh confirm 42 | MCL1 inh confirm 97
CN1C(=O)C2C[C@@]3(Br)c4ccccc4N(OOSc4ccccc4)[C@H]3N2C(=O)[C@@H]1Cc1ccccc1 (stereo not given in full)	none (no result: 14-3-3 Bad inh, Mcl1-Noxa inh, Bim-Mcl-1, eIF4E 4G PPI, Mcl1-Bid inh)
COC(=O)C1=C(c2ccc(F)cc2F)C[C@@H]2CC[C@H]1N2C(=O)NCCOc1ccccc1Cl	none (no result: 14-3-3 Bad inh, Mcl1-Noxa inh, Bim-Mcl-1, eIF4E 4G PPI, Mcl1-Bid inh)
Cn1cc(/C=C2\C(=O)NC(=O)N(c3ccccc3)C2=O)c2ccccc21	MCL1-BIM inh 182 (no result: 14-3-3 Bad inh, Mcl1-Noxa inh, Bim-Mcl-1, eIF4E 4G PPI, Mcl1-Bid inh) | BCLXL inh confirm 60 | MCL1 inh confirm 64
CN(C)c1ccc(C2C3C=CC(C3)C2(C#N)C(=O)O)c(Br)c1 (stereo not given)	none (no result: 14-3-3 Bad inh, Mcl1-Noxa inh, Bim-Mcl-1, eIF4E 4G PPI, Mcl1-Bid inh)
Cc1ccc2cc(C=C(C#N)C#N)c(Cl)nc2c1	MCL1-BIM inh active | BCLXL inh confirm inactive | MCL1 inh confirm inactive
Oc1c(Br)c(Br)c(Br)c(Br)c1Br	MCL1-BIM inh 73 (no result: 14-3-3 Bad inh, Mcl1-Noxa inh, Bim-Mcl-1, eIF4E 4G PPI, Mcl1-Bid inh) | BCLXL inh confirm inactive | MCL1 inh confirm 55
Cc1cc(C(=O)OCC(=O)Nc2ccc(F)cc2)c(C)n1C1CC1	none (no result: 14-3-3 Bad inh, Mcl1-Noxa inh, Bim-Mcl-1, eIF4E 4G PPI, Mcl1-Bid inh)
Nc1c(C(=O)NCC2CCCO2)c2nc3ccccc3nc2n1Cc1ccco1 (stereo not given)	Mcl1-Noxa inh 55, MCL1-BIM inh 58 (no result: Bim-Mcl-1) | BCLXL inh confirm inactive | MCL1 inh confirm inactive
COC(=O)C1=C(c2cccc(OCc3ccccc3)c2)C[C@@H]2CC[C@H]1N2C(=O)NCc1cc(C)oc1C(F)(F)F	none (no result: 14-3-3 Bad inh, Mcl1-Noxa inh, Bim-Mcl-1, eIF4E 4G PPI, Mcl1-Bid inh)
CN1C[C@H](CNC(=O)OCc2ccccc2)C[C@@H]2c3cccc4c3c(cn4C)C[C@H]21	MCL1-BIM inh 67 | BCLXL inh confirm inactive | MCL1 inh confirm inactive
CC1(O)CCN2C(=O)CCc3cccc1c32 (stereo not given)	MCL1-BIM inh 66 (no result: 14-3-3 Bad inh, Mcl1-Noxa inh, Bim-Mcl-1, eIF4E 4G PPI, Mcl1-Bid inh) | BCLXL inh confirm inactive | MCL1 inh confirm inactive
CCN(CC)c1ccc(C=C2C(=O)NC(=S)NC2=O)cc1	none (no result: Bim-Mcl-1)
CN1CC=C2C(C#N)=C(N)C(C#N)(C#N)C(c3ccncc3)C2C1 (stereo not given)	MCL1-BIM inh 164 (no result: 14-3-3 Bad inh, Mcl1-Noxa inh, eIF4E 4G PPI, Mcl1-Bid inh) | BCLXL inh confirm 37 | MCL1 inh confirm 50
CCOC(=O)[C@]1(C#N)[C@@H]2C=CC(C(C)=O)=CN2[C@@H](C(N)=O)[C@@H]1c1ccsc1	MCL1-BIM inh 96 | BCLXL inh confirm 108 | MCL1 inh confirm 145
CC1CCN(C(=O)CCl)CC1	none
CN1/C(=C\C=C\C2=[N+](C)c3ccc4ccccc4c3C2(C)C)C(C)(C)c2ccccc21	MCL1-BIM inh active | BCLXL inh confirm 166 | MCL1 inh confirm 200
COC(=O)C1=C(c2ccc(-c3ccccc3)c(F)c2)C[C@@H]2CC[C@H]1N2C(=O)N1CCOCC1	none (no result: 14-3-3 Bad inh, Mcl1-Noxa inh, Bim-Mcl-1, eIF4E 4G PPI, Mcl1-Bid inh)
O=C(O)Cn1cc(/C=C2\C(=O)NC(=O)N(c3ccc(Cl)cc3)C2=O)c2ccccc21	none (no result: 14-3-3 Bad inh, Mcl1-Noxa inh, Bim-Mcl-1, eIF4E 4G PPI, Mcl1-Bid inh)

Assay outcomes deposited in PubChem BioAssay by several laboratories.
